From PubChem BioAssay AID1731 (National Center for Advancing Translational Sciences (NCATS), 2009)
Activity calls are given as the source filed them. Calls come from the whole dose curve; as a rule, active = well fitted curve in the direction sought with a large enough effect; inactive = no such curve, though single readings can be large or run the other way.

target: Epidermal growth factor receptor (Homo sapiens) (UniProt P00533); assay: Assay for Inhibitors of the ERK Signaling Pathway using a Homogeneous Screening Assay: EGFR Kinase Inhibition; details: homogeneous biochemical assay; series mostly up to 21.9 µM
From the text: qHTS Assay for Inhibitors of the ERK Signaling Pathway using a Homogeneous Screening Assay
NIH Chemical Genomics Center [NCGC]
NIH Molecular Libraries Screening Centers Network [MLSCN]
Assay Submitter (PI): Dr. Wei Zheng, NCGC/NIH
The Ras/extracellular-signal-regulated kinase (ERK) mitogen activated protein (MAP) kinase signaling pathway (ERK1/2 cascade) plays is a key role in transmitting signals from the cell surface to the nucleus (Nishida and Gotoh 1993; Chang and Karin, 2001). The cascade is initiated by the small G-protein Ras, which recruits Raf […], where activation occurs. Alternatively, this pathway can be activated by elevating intracellular cAMP.
Activation of the ERK pathway is essential in increased cell division and cell survival. Sustained and constitutive activation of the ERK pathway, however, has been linked to uncontrolled cell proliferation, increased cell survival, and tumor progression. Thus, the ERK has been as an attractive target for cancer chemotherapy in the past few years (Sebolt-Leopold and Herrera, 2004). Given its physiological and pathological importance, assessment of ERK phosphorylation has been broadly performed in both basic research and drug discovery. Most assays for the measurement of ERK phosphorylation use the antibody-based detection methods, such as western blot and ELISA. These assays require multiple reagent additions with cell wash steps and are not suitable for high-throughput screening.
The current cell-based ERK phosphorylation assay was performed using AlphaScreen platform. AlphaScreen is a two bead-based proximity-dependent chemical energy transfer luminescent assay platform. The assay reagents (ERK SureFire(TM) kit) were supplied from TGR BioSciences (Australia). In the presence of specific antibodies, phosphorylated ERK will bring "donor" and "acceptor" beads to a proximity range (<200 nm), and subsequently lead a chemical luminescent reaction upon exciting donor beads with 680 nm laser. To validate pathway hits from the cell-based assay, enzyme assays consisting of EGFR tyrosine kinase, Raf and MEK were used as a means of deciphering the enzymes of target for the prioritized group of compounds derived from the HEK-293 cell based assay. The compounds were tested against significant members of the ERK signaling pathway EGFR and EGFR mutants (EGFR L858R, EGFR T790M, and EGFR L858R T790M). In order to establish the specificity of the prioritized compounds for EGFR and EGFR mutants, the compounds were also assayed against other important ERK signaling pathway enzymes, c-RAF and MEK-1.
NCGC Assay Protocol Summary:
The HTRF kinase assay (components supplied as kit by Cisbio) was chosen for the EGFR and EGFR mutant enzyme assays that applied the time resolved fluorescence resonance energy transfer (TR-FRET) principle. A peptide substrate is labeled with a biotin that can bind to XL665 labeled streptavidin and the anti-phosphoresidue antibody is labeled with Eu+. Upon phosphorylation of the substrate, the antibody binds to phosphorylated substrate that enables TR-FRET detection in homogenous assay format.
An HTRF Kinease TK assay kit (Cisbio, Bedford, MA) was used to develop the EGFR and EGFR mutant assays (Harbert et al., 2008. Harbert C, Marshall J, Soh S, Steger K. Development of a HTRF Kinase Assay for Determination of Syk Activity. Current Chemical Genomics. 1: 20-26. 2008). EGFR and EGFR mutants were obtained from Invitrogen. […]

Chain of Epidermal growth factor receptor (Homo sapiens) (P00533 whole entry, looked up): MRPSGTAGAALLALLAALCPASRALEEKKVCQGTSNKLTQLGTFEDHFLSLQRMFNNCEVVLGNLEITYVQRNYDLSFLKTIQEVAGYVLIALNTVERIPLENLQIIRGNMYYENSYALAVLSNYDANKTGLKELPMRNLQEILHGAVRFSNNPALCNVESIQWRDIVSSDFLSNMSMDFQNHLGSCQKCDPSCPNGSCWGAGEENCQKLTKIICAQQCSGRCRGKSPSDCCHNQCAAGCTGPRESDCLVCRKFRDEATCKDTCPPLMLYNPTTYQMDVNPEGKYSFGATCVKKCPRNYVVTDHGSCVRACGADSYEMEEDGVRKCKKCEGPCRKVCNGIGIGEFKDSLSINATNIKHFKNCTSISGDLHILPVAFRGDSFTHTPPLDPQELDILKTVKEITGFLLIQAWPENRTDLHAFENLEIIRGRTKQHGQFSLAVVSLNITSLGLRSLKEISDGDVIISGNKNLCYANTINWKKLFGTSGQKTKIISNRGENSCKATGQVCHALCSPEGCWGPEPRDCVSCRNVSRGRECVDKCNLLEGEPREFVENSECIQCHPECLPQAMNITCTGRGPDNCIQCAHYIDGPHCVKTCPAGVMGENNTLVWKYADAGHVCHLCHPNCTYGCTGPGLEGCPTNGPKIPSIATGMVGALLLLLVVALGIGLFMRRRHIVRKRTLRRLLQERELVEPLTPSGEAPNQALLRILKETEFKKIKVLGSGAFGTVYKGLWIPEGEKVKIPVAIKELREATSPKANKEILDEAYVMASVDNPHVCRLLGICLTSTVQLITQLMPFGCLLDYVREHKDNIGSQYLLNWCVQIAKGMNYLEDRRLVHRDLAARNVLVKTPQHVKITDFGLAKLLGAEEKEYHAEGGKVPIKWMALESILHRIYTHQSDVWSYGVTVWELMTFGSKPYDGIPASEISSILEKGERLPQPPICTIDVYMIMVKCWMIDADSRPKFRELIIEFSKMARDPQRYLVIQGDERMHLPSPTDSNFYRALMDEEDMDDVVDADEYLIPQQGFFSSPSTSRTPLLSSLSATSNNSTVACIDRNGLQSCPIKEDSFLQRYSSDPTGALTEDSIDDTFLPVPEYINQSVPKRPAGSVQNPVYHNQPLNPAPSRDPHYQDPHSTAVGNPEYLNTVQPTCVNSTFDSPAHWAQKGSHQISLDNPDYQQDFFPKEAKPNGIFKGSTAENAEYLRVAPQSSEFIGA

Compound | outcome
CCn1nc(-c2ccccc2)nc2c(=O)n(C)c(=O)nc1-2 | inactive
Cn1nc(-c2ccccc2)nc2c(=O)n(C)c(=O)nc1-2 | inactive
CCn1nc(-c2cccs2)nc2c(=O)n(C)c(=O)nc1-2 | inactive
Cc1nc2c(=O)n(C)c(=O)nc-2n(C)n1 | inactive
CN1CCN(c2cccc3c2C(=O)c2ccccc2C3=O)CC1 | inactive
